Calls of active or inactive are those of the source.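 How the source made its calls: active means blocks over 70% of labeled estradiol binding at 10 µM, or over a set limit at 100 nM; inactive means the rest.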

The target in this experiment is Estrogen receptor beta (Homo sapiens) (UniProt Q92731). The experiment can be described thus: displacement of fluorescent estrogen from ERbeta – cell-based, Cos7 ERbeta-GFP, flow cytometry, primary screen (AID 1210).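 Further: 0% = DMSO vehicle wells and 100% = complete loss of labeled estradiol signal.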 The settings on record: fluorescent estrogen binding, at 10 µM, stronger effect = higher value. A general note: Flow cytometry measures light scatter and fluorescence of single cells or particles in a stream.
Sequence of Estrogen receptor beta (Homo sapiens) (Q92731 whole entry, looked up): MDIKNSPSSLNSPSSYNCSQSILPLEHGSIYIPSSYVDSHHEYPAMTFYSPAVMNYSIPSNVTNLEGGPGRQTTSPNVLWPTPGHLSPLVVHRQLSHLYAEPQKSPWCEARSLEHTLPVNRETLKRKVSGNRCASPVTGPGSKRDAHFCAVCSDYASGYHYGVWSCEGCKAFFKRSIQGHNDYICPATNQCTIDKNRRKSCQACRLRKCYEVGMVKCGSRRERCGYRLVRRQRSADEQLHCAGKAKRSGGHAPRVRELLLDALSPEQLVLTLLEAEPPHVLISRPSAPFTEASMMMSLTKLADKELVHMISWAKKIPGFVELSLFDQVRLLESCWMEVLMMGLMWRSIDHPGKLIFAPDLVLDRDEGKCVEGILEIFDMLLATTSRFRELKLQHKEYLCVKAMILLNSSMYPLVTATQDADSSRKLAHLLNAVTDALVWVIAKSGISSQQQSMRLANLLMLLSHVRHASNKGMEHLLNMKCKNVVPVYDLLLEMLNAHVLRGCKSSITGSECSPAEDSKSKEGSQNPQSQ
Consider `Cc1ccc(-c2csc(NC(=O)c3ccno3)n2)cc1`, for which the inhibition is 40% (inactive).
In the case of `Cc1ccc(C)c(/C(O)=C2/C(=O)C(=O)N(CCN3CCOCC3)C2c2ccco2)c1` (centres undefined) it was 23% (inactive); in that of `Cc1cc(C(=O)O)ccc1-n1c(C)ccc1C`, 69% (inactive).
Regarding `O=C(Cn1ncc2c(=O)oc3ccccc3c21)Nc1nc2ccccc2s1`, the inhibition was 35% (inactive).
The figure for `O=C(Nc1ccc(-c2nc3ccc(NC(=O)c4cccs4)cc3[nH]2)cc1)c1cccs1` is 58% (inactive); for `O=C(NC1CCN(C(=O)N2c3ccccc3Sc3ccccc32)CC1)c1ccccc1Cl` it is 18% (inactive).
The figure for `C/C=C/COC(=O)c1[nH]c2c(c1C)C(=O)CC(c1ccco1)C2` (centres undefined) is 53% (inactive); for `CC(C)(C)NC(=O)c1ccc2c(c1)C1C3CCC(C3)C1C(c1ccccc1)N2` (centres undefined) it is 3% (inactive).
Regarding `COc1ccc(NC(=O)CSc2nc3ccccc3c3nc4ccccc4n23)cc1`, the inhibition is 38% (inactive).
For `Cc1nc(-c2ccc(O)c(O)c2)cs1`, the inhibition is 31% (inactive).
The figure for `Cc1ccc(C(=O)N/N=C/c2ccc([N+](=O)[O-])s2)cc1` is 38% (inactive); for `COc1cc(NC(=O)c2cccs2)c(C(=O)OCC(=O)NC(=O)NCc2ccccc2)cc1OC` it is 8% (inactive); for `O=C(Nc1cccc2cccc(NC(=O)c3ccco3)c12)c1ccco1` it is 24% (inactive).
As to `Cc1cc(-c2nn3c(-c4ccccc4)nnc3s2)c2ccccc2n1`, the inhibition is 71% (active).
The figure for `O=C(O)C1CSC(c2coc3ccccc3c2=O)N1` (centres undefined) is 26% (inactive); for `Cc1occc1C(=O)NCc1cccc(CNC(=O)c2ccoc2C)c1` it is 2% (inactive); for `Cc1cccc(N2CCN(C(=O)c3cc4c(=O)n(C)c5ccccc5c4n3C)CC2)c1C` it is 46% (inactive).
As to `CC1CCCN(c2nc3c(c(=O)[nH]c(=O)n3C)n2Cc2ccccc2Cl)C1` (centres undefined), the inhibition is 38% (inactive).
In the case of `Cn1c(SCC(=O)Nc2sccc2C#N)nnc1-c1ccccc1` it was 12% (inactive).
In the case of `COC(=O)c1cc(-c2c(C)oc3cc(O)ccc3c2=O)c(C)o1` it was 12% (inactive).
In the case of `CSc1ccccc1NC(=O)c1noc2c1CCC2` it was 26% (inactive); in that of `Cc1snc2sc(C(=O)c3ccc(Br)cc3)c(N)c12`, 26% (inactive); in that of `COc1ccc(OC)c(C(=O)CSc2nnc(-c3ccc(OC)c(OC)c3)o2)c1`, 49% (inactive).
Regarding `CCc1nc(N)nc(N)c1-c1ccc(Cl)cc1`, the inhibition was 38% (inactive).
In the case of `Cc1ccc(-n2nnnc2SCC(=O)Nc2ccc3c(c2)COC3=O)cc1C` it was 15% (inactive); in that of `COc1cc(C2Nc3c(F)cccc3C3C=CCC32)cc(Br)c1OC` (centres undefined), 0% (inactive); in that of `COc1cc(C(=O)Nc2nnc(-c3sccc3C)s2)cc(OC)c1OC`, 52% (inactive).
Regarding `COCCCn1c(Cc2csc(Nc3cccc(Cl)c3)n2)nnc1SCC(=O)OC1CCCCC1`, the inhibition is 11% (inactive).
As for `C1CCC(c2nn3c(-c4n[nH]c5c4CCC5)nnc3s2)CC1`, the inhibition is 61% (inactive).
In the case of `CCOc1cc(C2CC(=O)c3c(ccc4ccccc34)N2)ccc1O` (centres undefined), the inhibition was 19% (inactive).
The figure for `COc1ccc(NC(=O)C(NC(=O)c2ccc(=O)[nH]c2)c2ccc(C)cc2)cc1` (centres undefined) is 52% (inactive).
The figure for `COc1ccc(C2CC(c3cccs3)=NN2c2ccc(C=O)cc2)cc1` (centres undefined) is 42% (inactive); for `CC1CCN(S(=O)(=O)c2ccc(NC(=O)Cc3cccs3)cc2)CC1` it is 36% (inactive).
The figure for `N#CC(C(=O)Nc1ccc(Cl)cc1)=C1Nc2ccccc2N1` is 59% (inactive); for `O=C1c2ccccc2C(=O)N1/N=C/c1ccc(O)c(O)c1` it is 58% (inactive); for `O=C(Nc1ccccc1N1CCOCC1)c1cc(-c2ccco2)nc2ccccc12` it is 56% (inactive).
As to `Oc1c(C=Nc2cccc3cccnc23)sc2ccccc12`, the inhibition was 31% (inactive).
The figure for `Cc1cc(C)n2nc(SCc3cc(=O)oc4cc(O)ccc34)nc2n1` is 19% (inactive).
For the compound `Cc1oc2c(C)c(O)ccc2c(=O)c1N1C(=O)c2ccccc2C1=O`, the inhibition was 16% (inactive).

What is called inhibition is how much of the control response was suppressed.

These data come from PubChem BioAssay AID1210 (NMMLSC, 2008).
